The source of these data is PubChem BioAssay (NCATS).

Values joined by “and” are separate entries in the source; they are usually repeats but may differ in a detail not shown here. Equal values may be shown once. Records with an inconclusive call do not appear. A number with no mark means an inactive call. Active and inactive are the calls of the source. Calls come from the whole dose curve; as a rule, active = well fitted curve in the direction sought with a large enough effect; inconclusive = small, poorly fitted or top-dose-only effect, or another doubt; inactive = no such curve, though single readings can be large; an effect the other way counts as inactive or inconclusive.

A short description of assay [1]: Viability qHTS for spleen associated tyrosine kinase inhibitor (SYKi) naive MV4-11 cells (AID 1963823). Note: nearly all actives have a fitted effect of over 40% in size. Put shortly:
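SYK inhibitor-naive MV4-11 cells, 500 per well, exposed to compounds for 72 hr at 37 C, 5% CO2. Viability read as CellTiter-Glo luminescence after 10 min at room temperature.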
In general terms: Quantitative high-throughput screening tests each substance at several concentrations.

Assay [2] in a line: Cellular viability qHTS for adrenocortical cancer (ACC) cell line SW-13 (AID 1963989).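 For activity (max response): cells grown in serum-free medium with ITS supplement; % is set by controls: 0 for no effect and ±100 for the full control effect.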 Note: nearly all actives have a fitted effect of over 65% in size. The conditions noted are these: SW-13 ACC cells viability, CellTiter-Glo, 48 h; activity (max response): hits give low values. The gist of the method: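 SW-13 cells in ITS-supplemented serum-free DMEM were plated overnight, then exposed for 48 h at 37C to compound titrations (up to 46 uM final). Viability was read by CellTiter-Glo luminescence; four-parameter logistic fits gave IC50 and efficacy.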

A short description of assay [3]: Cellular viability qHTS for adrenocortical cancer (ACC) cell line NCI-H295R (AID 1963990). Note: nearly all actives have a fitted effect of over 60% in size. The gist of the method:
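Luminescent ATP read-out (CellTiter-Glo, 20 min RT) after 48 h drug exposure of NCI-H295R cells; a titration up to 46 uM final. Data normalized to doxorubicin (100% inhibition) and DMSO (0%); 4-parameter fit gives IC50, max response.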
Potency is the fitted concentration of half-maximal effect.

`C[C@]12C=CC(=O)C=C1CC[C@@H]1[C@@H]2[C@@H](O)C[C@@]2(C)[C@H]1CC[C@]2(O)C(=O)CO`: the Potency entry in assay [1] and in assay [3] was “inactive” each time. The activity (max response) in assay [2] is -7.97% and -0.878%.

`O=C(CCCN1CC=C(n2c(=O)[nH]c3ccccc32)CC1)c1ccc(F)cc1`: the Potency result in assay [1] and in assay [3] was “inactive” each time. In assay [2], the activity (max response) is -10.3%.

For `CC(=O)Nc1ccc(C(=O)Nc2ccccc2N)cc1`, the Potency in assay [1] is 5.63 µM (active) and 4.68 µM (active); in assay [2], 11.2 µM (active); in assay [3], 6.31 µM (active).

With `Cc1ccc(/C=N/n2c(-c3ccccc3)csc2=S)cc1`, the Potency entry in assay [1] and in assay [3] was “inactive” throughout. For the same molecule, the activity (max response) in assay [2] was 8.75%.

With `COc1ccc(-c2c(C)nn3c(NCCN4CCOCC4)cc(C)nc23)cc1OC`, the Potency in assay [1] was 8.33 µM (active). The activity (max response) in assay [2] is 10.9%. Moreover, the Potency entry in assay [3] is “inactive”.

For `C[C@]12CC[C@@H]3c4ccc(O)cc4C[C@@H](CCCCCCCCCS(=O)CCCC(F)(F)C(F)(F)F)[C@H]3[C@@H]1CC[C@@H]2O` (some centres undefined), the Potency entry in assay [1] and in assay [3] was “inactive” in each case. Further, the activity (max response) in assay [2] was -10.5%.

Consider `C[C@]12CC[C@@H]3c4ccc(O)cc4CC[C@H]3[C@@H]1CC[C@@H]2OC(=O)CCC1CCCC1`, for which the Potency result in assay [1] and in assay [3] was “inactive” each time. For the same molecule, the activity (max response) in assay [2] was 5.6%.

As to `Cc1ncc(CO)c(CO)c1O`, in assay [1], the Potency is 3.76 µM (active). Further, the activity (max response) in assay [2] is 1.35%. Also, the Potency entry in assay [3] was “inactive”.

Regarding `CCCCCCCCCCCCSCCOCCO`, the Potency result in assay [1] and in assay [3] was “inactive” throughout. The activity (max response) in assay [2] was -3.34%.

In the case of `CCN(CC)CCOC(=O)C1(c2ccccc2)CCCC1`, the Potency entry in assay [1] and in assay [3] was “inactive” throughout. In assay [2], the activity (max response) is 8.5%.

As for `CC(=O)Oc1cccc(O)c1`, the Potency entry in assay [1] and in assay [3] was “inactive” each time. For the same molecule, the activity (max response) in assay [2] was 7.39%.

Take `Cc1c(C)c2c(c(C)c1OC(=O)CCC(=O)OCCO)CC[C@@](C)(CCC[C@H](C)CCC[C@H](C)CCCC(C)C)O2`: the Potency result in assay [1] is “inactive”. Also, the values for the Potency in assay [2] and in assay [3] were 18.4 µM (active) and 13 µM (active), respectively.

Take `O=C1NC(=O)/C(=C\c2ccc(-c3ccc(F)cc3)o2)S1`: the Potency in assay [1] is 14.8 µM (active). Moreover, the activity (max response) in assay [2] was 3.49%. Also, in assay [3], the Potency result is “inactive”.

In the case of `O=C(CCCCCCNC(=O)c1cnc(N(c2ccccc2)c2ccccc2Cl)nc1)NO`, the Potency was 3.32 µM (active) in assay [1], 14.1 µM (active) in assay [2] and 11.2 µM (active) in assay [3].

As to `O=C(O)c1ccc(CN2CCC(CN[C@@H]3C[C@H]3c3ccccc3)CC2)cc1`, the Potency result in assay [1] and in assay [3] was “inactive” in each case. Further, in assay [2], the activity (max response) was 7.26%.

In the case of `CCC[C@@H]1C[C@@H](C(=O)N[C@@H]([C@H]2O[C@H](SC)[C@H](O)[C@@H](O)[C@H]2O)[C@H](C)Cl)N(C)C1`, the Potency result in assay [1] and in assay [3] was “inactive” in each case. Besides, in assay [2], the activity (max response) was 5.6%.

Consider `CN1CCC[C@@H]1Cc1c[nH]c2ccc(CCS(=O)(=O)c3ccccc3)cc12`, for which the Potency result in assay [1] and in assay [3] was “inactive” each time. For the same molecule, the activity (max response) in assay [2] is -0.887%.

As to `COc1ccc(C(=O)C2CCN(CC(=O)N(Cc3nc4c(c(=O)[nH]3)COCC4)CC3CC3)CC2)cc1`, the Potency result in assay [1] and in assay [3] was “inactive” each time. Besides, the activity (max response) in assay [2] was 0.295%.

As for `CN(C)C(=S)SC(=S)N(C)C`, the Potency in assay [1] is 1.68 µM (active); in assay [2] it was 9.2 µM (active); in assay [3] it was 2.31 µM (active).

With `C=CC(=O)Nc1cccc(Oc2nc(Nc3ccc(N4CCN(C)CC4)cc3)nc3ccsc23)c1`, the Potency in assay [1] was 2.63 µM (active); in assay [2], 3.16 µM (active); in assay [3], 5.01 µM (active).

Consider `CCC1Nc2cc(Cl)c(S(N)(=O)=O)cc2S(=O)(=O)N1` (centres undefined), for which the Potency result in assay [1] and in assay [3] was “inactive” each time. Further, the activity (max response) in assay [2] is 2.08%.

On to `CCOC(=O)[C@H](CCc1ccccc1)N[C@@H](C)C(=O)N1[C@H](C(=O)O)C[C@@H]2CCC[C@@H]21`, for which the Potency entry in assay [1] and in assay [3] was “inactive” throughout. Moreover, the activity (max response) in assay [2] was 3.72% and 7.5%.

Turning to `O=[N+]([O-])c1cccc(S(=O)(=O)NCCNS(=O)(=O)c2cccc([N+](=O)[O-])c2)c1`, the Potency result in assay [1] and in assay [3] was “inactive” in each case. Also, in assay [2], the activity (max response) is -5.4%.

On to `O=C(OOC(=O)c1ccccc1)c1ccccc1`, for which the Potency entry in assay [1] and in assay [3] was “inactive” throughout. In addition, the activity (max response) in assay [2] was 0.27%.

On to `O=C(O)CCn1c2c(c3ccccc31)C[C@H](NS(=O)(=O)c1ccc(F)cc1)CC2`, for which the Potency entry in assay [1] and in assay [3] was “inactive” each time. The activity (max response) in assay [2] was -2.29% and -2.36%.

In the case of `Cc1ncc(CO)c(CN)c1O`, the Potency result in assay [1] and in assay [3] was “inactive” throughout. In addition, the activity (max response) in assay [2] was 7.61%.

Turning to `Cc1ccc(O)c(-n2nc3ccccc3n2)c1`, the Potency result in assay [1] and in assay [3] was “inactive” throughout. Moreover, the activity (max response) in assay [2] is -8.34%.

For `CC(C(O)c1ccc(O)cc1)N1CCC(Cc2ccccc2)CC1` (centres undefined), the Potency result in assay [1] and in assay [3] was “inactive” each time. In assay [2], the activity (max response) is -9.39%.
